Compound activity (PubChem)
In the library only some 4.7% were active in any assay of this set; here they are far more common.
DUSP3 inh: inhibitors of human VHR1 phosphatase (DUSP3). 0.52% of 290,000 active. recombinant VHR phosphatase, pNPP absorbance. inhibition, % at 13.3 µM. AID 1654. P51452; in the data active means inhibition above about 50%
Target sequence (P51452 whole entry, looked up): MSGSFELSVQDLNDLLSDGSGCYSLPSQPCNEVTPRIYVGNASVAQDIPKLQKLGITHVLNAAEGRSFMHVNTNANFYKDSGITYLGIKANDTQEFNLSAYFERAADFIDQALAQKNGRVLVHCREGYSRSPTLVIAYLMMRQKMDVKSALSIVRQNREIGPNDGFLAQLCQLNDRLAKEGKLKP
Mtb FBA inh: inhibitors of M. tuberculosis fructose-bisphosphate aldolase | inhibition, % at 1 µM | 2.3% of 360,000 active | P9WQA3 | purified M. tuberculosis FBA, fluorescence read-out; in the data active means inhibition above about 27%;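 further: 0% = vehicle and 100% = reference inhibitor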
RecA intein inh: inhibitors of M. tuberculosis RecA intein splicing. cell-free RecA intein splicing, fluorescence. inhibition, % (concentration not given with the values). 0.75% of 290,000 active; in the data active means inhibition above about 30%;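 further: 0% = vehicle wells and 100% = reference inhibitor control wells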
GDH-TPI counter-1: inhibits GDH-TPI coupling enzymes, artifact for Mtb FBA screen. GDH-TPI coupled enzyme counterscreen, NADH absorbance. inhibition, % at 4.8 µM. 1.2% of 360,000 active. AID 588335;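 further: 0% = DMSO wells and 100% = wells lacking the enzyme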
SARS 3CLpro inh: SARS-CoV 3CLpro protease inhibition; P0C6X7; inhibition, % at 6 µM; AID 1706; recombinant SARS-CoV 3CLpro, quenched FRET peptide cleavage; 0.14% of 290,000 active; in the data active means inhibition above about 12%
CCHF vOTU inh: CCHFV vOTU protease inhibition | inhibition, % at 11.5 µM | 0.55% of 370,000 active | Pep-AMC fluorescence; further: 0% = vehicle wells with enzyme and 100% = no enzyme wells
Mtb FBA inh conf: Mtb FBA inhibition, confirmed. shares compounds with Mtb FBA inh. purified M. tuberculosis FBA, fluorescence read-out. inhibition, % at 1 µM. 78% of 5,600 active. AID 651616; in the data active means inhibition above about 27%;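 further: 0% = vehicle wells and 100% = reference inhibitor wells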
GDH-TPI counter-2: counter-screen for M. tuberculosis FBA inhibitors: GDH-TPI coupled enzyme inhibition | shares compounds with Mtb FBA inh | GDH-TPI coupled enzyme counterscreen, fluorescence | inhibition, % at 1 µM | 81% of 5,600 active | AID 652141; in the data active means inhibition above about 10%
Numbers without * were called inactive; · = no result given; + = active, no number. Unless noted, no stated cut-off is given here; in the data, active means inhibition above about 30%; inactive means the rest.

SMILES	DUSP3 inh	Mtb FBA inh	RecA intein inh	GDH-TPI counter-1	SARS 3CLpro inh	CCHF vOTU inh	Mtb FBA inh conf	GDH-TPI counter-2
CCOc1ccccc1-c1cc(C(=O)N/N=C/c2ccc3c(c2)OCO3)c2ccccc2n1	4	66*	·	16	7	13	+	+
COc1ccc(-n2c(N)c(C(=O)NCc3ccco3)c3nc4ccccc4nc32)cc1	24	98*	-18	32*	-1	-63	44*	41*
O=C(NNC(=O)C1C2CCCCC21)c1coc(=O)c(Br)c1 (configuration not stated)	13	54*	-2	15	-1	-8	86*	50*
CCOC(=O)c1cn2nc(Oc3ccc(C#N)cc3)ccc2n1	19	96*	1	7	6	-38	3	-1
CCc1cc2c(=O)c(-c3cscn3)coc2c(CN(C)C)c1O	13	41*	0	20	3	-40	161*	125*
COCCNC(=S)N/N=C/c1ccc(N2CCOCC2)cc1	2	46*	-6	31*	-3	-51	+	+
CCCCOCCCNC(=O)C[C@@H]1C[C@@]2(C(=O)OC)CC(C)(C)CC=C2N(CCc2ccc(OC)c(OC)c2)C1=O	·	·	·	·	·	17	·	·
Cc1c(C)c2ccc(OCC(=O)Nc3cccnc3)cc2oc1=O	-9	22	-1	19	-3	-23	·	·
Cn1c2ccc(F)cc2c2ncn(Cc3ccccn3)c(=O)c21	27	27*	-4	18	-3	-7	47*	41*
Cc1ccc(C(=O)N/N=C/c2cc(Br)ccc2O)cn1	44	4	·	17	-2	18	·	·
O=C(Nc1nc2ccccc2n1CCN1CCOCC1)c1ccccc1	6	-2	2	10	1	9	·	·
Clc1ccc(Cn2c(-c3cccnc3Cl)nc3ccccc32)cc1	11	2	7	-1	4	-19	·	·
COc1ccc(-c2nc3ccccc3n2Cc2ccccc2)cc1	10	10	7	3	2	6	·	·
O=C(/C=C/Nc1ccccc1)c1ccccc1	4	-2	1	17	-4	29	·	·
COc1ccc(/C=N/NC(=O)Cn2ccnc2C)cc1OC	12	0	4	5	-2	4	·	·
COc1ccc(CCNC(=O)c2cc3c(=O)n4ccccc4nc3n(C3CCCCC3)c2=N)cc1	-3	16	-27	0	-1	-9	·	·
CCCCCCN1C[C@H](n2cc(-c3ccc(F)cc3)nn2)[C@@H](O)C[C@@H]1c1ccc(Cl)cc1	·	0	·	5	·	14	·	·
CCOc1ccc(C(=O)Oc2cc(C)[nH]c(=O)c2[N+](=O)[O-])cc1OCC	4	2	-4	4	0	9	·	·
COc1cc2c3c(c1)C(C)=CC(C)(C)N3C(=O)C2=O	7	29*	1	9	7	-2	0	0
COc1ccc(CCNc2c3ccccc3nc3ccccc23)cc1OC	20	55*	-60	21	2	-48	+	+
CCCCNC(=O)Nc1nnc(-c2ccc(OCC)cc2)o1	-17	29*	·	-8	3	-9	70*	41*
Cc1ccc(-c2cc3nc(-c4ccccc4)cc(N)n3n2)cc1	13	29*	4	26	4	-2	3	1
Cc1cc(OCC(=O)NCc2cccnc2)c2c(C)cc(=O)oc2c1	29	68*	-3	12	5	-2	-6	-6
CCC(=O)Nc1c(C)nn(-c2ccc(C)c(C)c2)c1C	32	3	-4	2	2	1	·	·
O=C(N/N=C/c1ccc2c(c1)OCO2)c1cccc(NC(=O)c2ccccc2Cl)c1	23	5	·	17	-2	9	·	·
CN1CCc2c1nc1ccccc1c2N=C1CCCN1Cc1ccccc1	17	12	·	10	3	2	·	·
COc1ccc(CCNC(=O)CSc2nc3scc(-c4ccccc4)c3c(=O)[nH]2)cc1	·	5	·	-2	·	9	·	·
CCOc1ccc(-c2cc3cc(OC)c(OC)cc3c(C)n2)cc1	16	28*	-1	2	0	-9	60*	43*
